Columns and labels:
Experiment in all cases: PBM binding z-score (relative to random genomic background probes); higher = stronger binding; sequences stand for … in GC…GCGATTGACAGCGTAGAATGAAGG
[1] = tested on: RARb homodimer (NR concentration 270 nM)
Procedure, shortened: (§1)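 Custom Agilent 4×180K protein-binding microarrays carried double-stranded probes, each with a 34-nt variable region. These regions held direct-repeat seeds, single-nucleotide variants, half-site ablations and random human genomic background sequences. Ligand-free nuclear receptor dimers were incubated on the arrays for 1 h, antibodies against each partner (one per run) detected binding, and scanned fluorescence was regression-normalized. Binding z-scores take the random background probes as reference.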

[2] = tested on: RARg:RXRa (NR concentration 270 nM, RXRa partner concentration 90 nM)
Procedure, shortened: as §1

[3] = tested on: RARg homodimer (NR concentration 270 nM)
Procedure, shortened: as §1

[4] = tested on: RXRa DBDmut IVT, anti-RXR (DBD mutation: RXRa K156A/R161A, NR concentration 90 nM)
Procedure, shortened: as §1

[5] = tested on: RXRa homodimer (NR concentration 180 nM)
Procedure, shortened: as §1

[6] = tested on: THRa:RXRa (NR concentration 90 nM, RXRa partner concentration 90 nM)
Procedure, shortened: as §1

[7] = tested on: THRa homodimer (NR concentration 90 nM)
Procedure, shortened: as §1

[8] = tested on: VDR:RXRa (NR concentration 270 nM, RXRa partner concentration 90 nM)
Procedure, shortened: as §1

[9] = tested on: VDR homodimer (NR concentration 270 nM)
Procedure, shortened: as §1

Sequence	PBM binding z-score [1]	PBM binding z-score [2]	PBM binding z-score [3]	PBM binding z-score [4]	PBM binding z-score [5]	PBM binding z-score [6]	PBM binding z-score [7]	PBM binding z-score [8]	PBM binding z-score [9]
GGAACGAGGGCAAGTTGTTAGCAGAGTTTGATGG	1.42	1.49	1.82	2.39	0.957	1.46	0.187	0.88	1.65
ATCTCTAGGTAATGATAGTTCAGTGAATGCAAAT	0.921	0.493	0.864	0.246	0.462	0.79	0.35		0.644
CGAACGAGGGCATGAGGTGATAGCAAATGCCGAT	1.11	1.88	1.83	1.56	1.32	2.26	0.557	0.93	0.945
GCTTACGGGTTAAAGGTTATAGCATGAATAGAAT	1.74	3.66	1.37	0.714	6.82	2.8	0.253	3.18	0.558
ACAGACAGGGGAGTGAAGGTAACTCAGCTGGACG	0.179	-0.128	0.208	-0.277	0.0403	0.674	0.101	-0.347	-0.467
ACTATTAGTTGACTTAGGGCAACCGTTACGACGC	1.34	0.618	0.892	1.01	0.622	1.53	0.619	0.577	0.195
CGAACTAGGTCAGAACAGGTCAGTGAAGGATGAT	3.88	3.47	4.34	1.03	2.22	4.08	0.526	2.68	0.955
TATACAGGGTCAAAGGCCAGAGAACGAATGTCGA	3.31	5.7	5.34	2.75	7.14	3.4	0.635	4.77	2.34
ACTAGTTGGGCAGCTGAGGTCACACACAATTCGG	3.83	3.56	3.17	1.21	3.56	4.63	4.73	3.72	2.9
CGTCAAAGTTCAAGGTAACGTACCAGAAAGCAGC	3.97	5.35	6.14	4.5	4.54	3.12	1.39	3.87	3.21
CCTGGTAGGTCATGGTCAGCTAATCTACAGTATG	3.07	4.23	4.8	0.728	3.62	2.22	0.615	1.89	0.706
TCTAGCAGGCCAGAGAGTCACTCAAGAGGTACGG	-0.56	-0.0784	-0.0814	-0.229	0.33	-0.304	-1.31	-0.279	-0.865
TCTTGTAGATCAAGCAGGTTTAGAAAGCCTGAGT	-0.518	-0.361	-0.474	0.521	-0.16	-0.173	-0.583	0.444	0.0833
AATACAGGGTTACTAGGCCAGAGTAGGTACGAAT	0.925	1.24	0.893	0.264	1.57	1.07	0.206	0.824	0.675
TCACCAAGGTGAAAGGTCGTTGATGCACGCCTTG	2.63	4.15	2	1.09	5.41	3.33	0.739	3.17	0.922
ACTATTCGTTGACTTAGGGCAACCGATACGACGC	0.887	0.792	0.996	0.445	0.633	0.912	0.963	0.325	0.261
ATACGTAGGTTAGCTGGGGTCATTCAGACTAGGC	3.71	4.03	3.01	1.65	5.42	4.9	2.74	6.12	4.13
CGAACGAGGGCAAGAGTTGATAGCAAATGCCGAT	1.44	1.67	1.85	1.89	1.1	0.79	-0.443	0.703	1.07

Sequence	PBM binding z-score [1]	PBM binding z-score [2]	PBM binding z-score [3]	PBM binding z-score [4]	PBM binding z-score [5]	PBM binding z-score [6]	PBM binding z-score [7]	PBM binding z-score [8]	PBM binding z-score [9]
CCAGACAGGTGAAAGGAAACTCAGTCTGGTACGC	-0.0541	0.0543	0.198	-0.167	0.41	-0.104	-0.669	-0.116	-0.334
TCGAGTAGGTTAGGGGCATTCAGAATGGCGTCGA	0.976	0.269	0.406	0.45	0.658	0.87	0.0711	0.508	0.98
TAGCCTAGGTCAGATCGTGCCAGTATACGCTATA	2.22	2.83	3.28	-0.193	1.33	2.46	0.0586	0.516	-0.325
ATATGTAGGTTATCGGGTCACTCAGTTTGCGCAT	3.37	3.31	3.06	1.56	3.33	3.59	3.18	5	2.36
TAGCCTAGGTCATGGACCAGTATACCACGCGAAC	2.8	4.03	4.21	0.316	3.56	3.18	1.13	2.13	0.57
TGAATGAGGTTAAAGATCAGGTAACGTGGCGTCG	0.893	2.55	1.38	0.98	3.9	3.29	1.42	1.92	0.674
GCGACTGGGGCAAAGTAGGTTACCATAAGGTTGG	1.42	0.662	0.576	-0.138	0.504	2.09	0.208	-0.0639	0.042
CCTTACGGGACACTGACAGGTTATAGCATTTGGA	0.492	0.652	0.903	0.645	0.341	0.178	0.0512	-0.00746	-0.0453
AATACAGGGTCATCATAGGCCAGAGTACGCACAG	3.57	5.66	5.42	3.54	6.89	4.39	1.78		3.46
CAAACTAGGTCAAGAGGTTAAAGTCCGCTTCCCG	4.23	6.18	5.49	1.61	5.2	3.36	1.36	4.18	1.86
CTACCAAGGTGAACAAGGTCCTTGATTACTATTC	1.02	0.733	0.947	0.723	0.86	2.29	1.03	3.56	0.358
CCTTACGGGTCAAGCTTATAGCACGGGTGGTACG	2.82	4.93	4.64	1.11	5.08	2.23	-0.294	3.11	0.754
CCTACTGGGCCATTCAGAGGTAATTGATCATATG	-0.0878	0.0655	0.162	-0.042	-0.244	0.3	-0.433	-0.36	-0.114
TTACCAAGGTGAGCTGAGGTCCTTGATCCAACTC	0.469	0.18	0.227	-0.639	0.399	3.79	0.733	0.464	-0.397
TAGCCTAGGTCAGATCGGGCCAGGATACGCTATA	1.88	2.77	3.35	-0.775	1.45	4.2	0.225	0.248	-0.433
GCAGACAGGTGCAACGCAGGTAACTCAGGGTGGC	-0.431	-0.314	-0.365	0.123	0.00957	2.13	-0.805		-0.15
TAGCCTTGGTCATGCGGGCCAGTATAGTGTCGGC	-0.234	-0.0381	0.129	-1.52	-0.29	-0.715	-0.902		-0.904
TCTAGCAGGACAGAGGGTCACTCAAGAGGTACGG	2.77	2.39	2.11	0.168	2.48	1.86	-0.03		0.674
